Results taken from PubChem BioAssay AID1159580 (chemical genetic matrix, 2015).
Several values for one entry are separate records, joined by “and”; a condition that tells them apart may be missing. Identical values can stand only once. Screen size: about 5,500 compounds; about 2,000 (36%) were called active. Inconclusive results (about 18%) are left out. No stated cut-off is given here; in the data, active means normalized growth mostly below about 0.91 (no sharp cut-off); inconclusive means no clear call, values can overlap the other calls; inactive means mostly above about 0.92. The list shows a part of the results.

Assay: chemical genetic growth profiling, strain panel (AID 1159580);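 further: tested at 20 µM; growth read once vehicle control cultures reached saturation at 30 °C; 1 = growth at the plate median or of vehicle wells; lower values mean less growth of the strain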
Settings: S. cerevisiae deletion strains, growth OD

Measured: normalized growth

CN1CCCCC1c1ccc(-c2cccnc2)nc1 (stereo not given)
inactive: locus YAL013W, strain DEP1, hits give low values 1.01 | locus YAL021C, strain ccr4, hits give low values 0.987 | locus YAL026C, strain drs2, hits give low values 0.965 | locus YAL030W, strain snc1, hits give low values 0.984 | locus YBL061C, strain skt5, hits give low values 0.975 | locus YBR009C, strain hhf1, hits give low values 0.938 | locus YBR021W, strain FUR4, hits give low values 1.1 | locus YBR023C, strain chs3, hits give low values 0.99 | locus YBR171W, strain sec66, hits give low values 0.971 | locus YBR229C, strain ROT2, hits give low values 1.02 | locus YBR231C, strain swc5, hits give low values 0.982 | locus YBR279W, strain paf1, hits give low values 0.984 | locus YCL011C, strain gbp2, hits give low values 0.964 | locus YCL016C, strain dcc1, hits give low values 0.997 | locus YCL029C, strain bik1, hits give low values 0.97 | locus YCL061C, strain MRC1, hits give low values 0.98 | locus YCL069W, strain vba3, hits give low values 0.979 | locus YCR088W, strain abp1, hits give low values 0.994 | locus YDL005C, strain med2, hits give low values 0.964 | locus YDL035C, strain GPR1, hits give low values 1.01 | locus YDL040C, strain nat1, hits give low values 0.983 | locus YDL074C, strain BRE1, hits give low values 1.01 | locus YDL101C, strain DUN1, hits give low values 1.02 | locus YDL134C, strain PPH21, hits give low values 1.1 | locus YDL185W, strain tfp1, hits give low values 0.959 | locus YDL192W, strain arf1, hits give low values 0.983 | locus YDR001C, strain nth1, hits give low values 0.962 | locus YDR069C, strain doa4, hits give low values 0.962 | locus YDR101C, strain arx1, hits give low values 0.999 | locus YDR137W, strain rgp1, hits give low values 0.975 | locus YDR150W, strain NUM1, hits give low values 1.01 | locus YDR159W, strain sac3, hits give low values 0.927 | locus YDR162C, strain NBP2, hits give low values 1.07 | locus YDR195W, strain ref2 0.929 | locus YDR297W, strain sur2, hits give low values 0.967 | locus YDR318W, strain mcm21, hits give low values 1 | locus YDR334W, strain swr1, hits give low values 0.971 | locus YDR335W, strain msn5, hits give low values 0.99 | locus YDR388W, hits give low values 0.997 | locus YDR392W, strain spt3, hits give low values 0.874 | locus YDR502C, strain sam2, hits give low values 1.01 | locus YEL003W, strain gim4, hits give low values 0.979 | locus YEL037C, strain rad23, hits give low values 0.985 | locus YEL061C, strain CIN8 (second series), hits give low values 0.97 | locus YEL061C, strain CIN8, hits give low values 1.01 | locus YER015W, strain faa2, hits give low values 0.965 | locus YER016W, strain bim1, hits give low values 0.994 | locus YER110C, hits give low values 1 | locus YER111C, strain swi4, hits give low values 0.974 | locus YER155C, strain BEM2 (second series), hits give low values 0.971 | locus YER155C, strain BEM2, hits give low values 1.01 | locus YER167W, strain BCK2, hits give low values 1.03 | locus YFR010W, strain ubp6, hits give low values 0.969 | locus YGL078C, strain dbp3, hits give low values 0.996 | locus YGL086W, strain mad1, hits give low values 1.03 | locus YGL167C, strain pmr1, hits give low values 0.956 | locus YGL173C, strain kem1, hits give low values 0.973 | locus YGL227W, strain vid30, hits give low values 0.97 | locus YGL240W, strain doc1, hits give low values 0.965 | locus YGL248W, strain PDE1, hits give low values 1.01 | locus YGL253W, strain hxk2, hits give low values 0.992 | locus YGR135W, strain pre9, hits give low values 0.981 | locus YGR229C, strain SMI1, hits give low values 1.08 | locus YGR252W, strain gcn5, hits give low values 1.05 | locus YHR013C, strain ard1, hits give low values 0.929 | locus YHR027C, strain rpn1, hits give low values 0.984 | locus YHR030C, strain SLT2, hits give low values 0.995 and 1 | locus YHR079C, strain IRE1 (second series), hits give low values 0.998 | locus YHR079C, strain IRE1, hits give low values 0.988 | locus YHR094C, strain hxt1, hits give low values 1.02 | locus YHR129C, strain ARP1, hits give low values 1.02 | locus YHR142W, strain chs7, hits give low values 1 | locus YHR200W, strain rpn10, hits give low values 0.984 | locus YIL066C, strain RNR3, hits give low values 1.05 | locus YIL073C, strain SPO22, hits give low values 1.02 | locus YIL125W, strain kgd1, hits give low values 0.998 | locus YIR030C, strain dcg1, hits give low values 0.995 | locus YJL092W, strain hpr5, hits give low values 0.985 | locus YJL095W, strain BCK1 (second series), hits give low values 0.998 | locus YJL095W, strain BCK1, hits give low values 1.07 and 1.03 | locus YJL115W, strain asf1, hits give low values 0.991 | locus YJL129C, strain trk1, hits give low values 0.983 | locus YJL134W, strain LCB3, hits give low values 0.996 | locus YJL154C, strain vps35, hits give low values 0.994 | locus YJL164C, strain tpk1, hits give low values 1.02 | locus YJL166W, strain qcr8, hits give low values 0.983 | locus YJL168C, strain set2, hits give low values 0.996 | locus YJL187C, strain SWE1 (second series), hits give low values 1.04 | locus YJL187C, strain SWE1, hits give low values 0.979 | locus YJR043C, strain POL32, hits give low values 1.04 | locus YJR066W, strain TOR1, hits give low values 0.951 | locus YKL009W, strain mrt4, hits give low values 0.986 | locus YKL068W, hits give low values 0.997 | locus YKL085W, strain MDH1 (second series), hits give low values 1.01 | locus YKL085W, strain MDH1, hits give low values 1.01 | locus YKL160W, strain elf1, hits give low values 1.01 | locus YKL190W, strain CNB1, hits give low values 1.02 | locus YKR001C, strain vps1, hits give low values 0.996 | locus YKR026C, strain gcn3, hits give low values 0.967 | locus YKR091W, strain srl3, hits give low values 0.969 | locus YLL001W, strain dnm1, hits give low values 1 | locus YLL026W, hits give low values 1 | locus YLL041C, strain sdh2, hits give low values 0.991 | locus YLR027C, strain aat2, hits give low values 0.979 | locus YLR039C, strain RIC1, hits give low values 1.07 | locus YLR058C, strain SHM2, hits give low values 1.02 | locus YLR102C, strain apc9, hits give low values 0.999 | locus YLR113W, strain HOG1, hits give low values 1.03 | locus YLR221C, strain rsa3, hits give low values 0.994 | locus YLR258W, strain gsy2, hits give low values 0.985 | locus YLR262C, strain YPT6 (second series), hits give low values 1.01 | locus YLR262C, strain YPT6, hits give low values 1.04 | locus YLR268W, strain sec22, hits give low values 1.01 | locus YLR320W, strain mms22, hits give low values 0.993 | locus YLR330W, strain CHS5, hits give low values 1.01 | locus YLR342W, strain FKS1 (second series), hits give low values 1.06 | locus YLR342W, strain FKS1, hits give low values 0.971 | locus YLR357W, strain rsc2, hits give low values 0.968 | locus YLR370C, strain arc18, hits give low values 0.966 | locus YLR371W, strain rom2, hits give low values 0.971 | locus YLR384C, strain iki3, hits give low values 0.993 | locus YLR418C, strain cdc73, hits give low values 1.05 | locus YML016C, strain PPZ1, hits give low values 1.01 | locus YML032C, strain rad52, hits give low values 0.997 | locus YML120C, strain ndi1, hits give low values 0.984 | locus YML124C, strain tub3, hits give low values 0.998 | locus YMR058W, strain fet3, hits give low values 0.97 | locus YMR078C, strain ctf18, hits give low values 0.999 | locus YMR125W, strain sto1, hits give low values 0.942 | locus YMR129W, hits give low values 0.974 | locus YMR205C, strain PFK2, hits give low values 0.934 | locus YMR223W, strain ubp8, hits give low values 0.987 | locus YMR231W, strain pep5, hits give low values 0.967 | locus YMR307W, strain GAS1, hits give low values 1.19 | locus YNL067W, strain RPL9B, hits give low values 1.05 | locus YNL071W, strain lat1, hits give low values 0.993 | locus YNL183C, strain NPR1, hits give low values 0.979 | locus YNL209W, strain ssb2, hits give low values 0.966 | locus YNL233W, strain BNI4, hits give low values 1.07 | locus YNL248C, strain rpa49, hits give low values 1.02 | locus YNL250W, strain rad50, hits give low values 0.988 | locus YNL271C, strain bni1, hits give low values 0.988 | locus YNL298W, strain CLA4, hits give low values 1 | locus YNL307C, strain MCK1, hits give low values 1 | locus YNL322C, strain KRE1 (second series), hits give low values 0.971 | locus YNR049C, strain mso1, hits give low values 0.986 | locus YNR052C, strain pop2, hits give low values 0.993 | locus YOL006C, strain TOP1, hits give low values 1.11 | locus YOL012C, strain htz1 1.24 | locus YOL147C, strain pex11, hits give low values 1.01 | locus YOR001W, strain rrp6, hits give low values 1.02 | locus YOR061W, strain CKA2, hits give low values 1.01 | locus YOR069W, strain VPS5, hits give low values 1 | locus YOR070C, strain gyp1, hits give low values 0.997 | locus YOR080W, strain dia2, hits give low values 0.966 | locus YOR083W, strain WHI5, hits give low values 1.01 | locus YOR106W, strain vam3, hits give low values 1 | locus YOR136W, strain idh2, hits give low values 0.995 | locus YOR144C, strain elg1, hits give low values 1.01 | locus YOR184W, strain ser1, hits give low values 1.02 | locus YOR231W, strain MKK1, hits give low values 0.992 | locus YOR265W, strain rbl2, hits give low values 1.01 | locus YOR270C, strain vph1, hits give low values 0.974 | locus YOR290C, strain snf2, hits give low values 0.923 | locus YOR316C, strain cot1, hits give low values 0.99 | locus YPL051W, strain arl3, hits give low values 1.01 | locus YPL078C, strain atp4, hits give low values 0.999 | locus YPL106C, strain sse1, hits give low values 0.934 | locus YPL240C, strain hsp82, hits give low values 0.981 | locus YPL256C, strain CLN2, hits give low values 0.977 | locus YPR119W, strain clb2, hits give low values 1 | locus YPR141C, strain kar3, hits give low values 0.986 | locus YPR163C, strain tif3, hits give low values 0.998 | locus YPR167C, strain met16, hits give low values 0.999 | strain wtn01, hits give low values 0.983
